Growth inhibition data for 24 molecules are collected here from PubChem BioAssay (NCI).

“And” between values parts separate entries of the source, which are not always exact repeats. Equal values may be shown once. About 79,000 compounds went through this panel and 15% of them were active in at least one assay; those are over-represented in the sample as a whole. Values without a mark were called inactive. The source made the active and inactive calls. Rule as the data show it: active = growth inhibition above about 70%; inactive = the rest.

A short description of this experiment: NCI Yeast Anticancer Drug Screen. Data for the rad50 strain (AID 155).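 Also: 0% = growth of vehicle-only cultures of the same strain.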 The conditions noted are these: S. cerevisiae rad50 strain growth inhibition; at 50.0 µM; hits give high values. The essentials: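 Growth of the mutant yeast was measured after compound exposure and referenced to vehicle-treated cultures.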
Regarding `NC(CCOCCP(=O)(O)O)C(=O)O` (centres undefined), the growth inhibition was -51.3%.
The figure for `C=C(C)C1C2CC3(C)C4(CO4)C4OC4C3(O)C1C(=O)O2` (centres undefined) is 13.3%; for `COc1ccc(CCN(C)Cc2cccc(OC)c2OC)cc1OC` it is -17.1%; for `O=C(Nc1cccc(Cl)c1)OCC(Cl)(Cl)Cl` it is 99.6% (active).
`CCCCC(CC)COP(OCC(CC)CCCC)OCC(CC)CCCC.[Cl][Sn][Cl]` (centres undefined): the growth inhibition was -8.1%.
The same measure for `CC1=C[C@H]2[C@@]3(O)[C@H](C)C[C@]4(OC(=O)C(C)C)[C@H]([C@@H]3C=C(CO)C[C@]2(O)C1=O)C4(C)C`: 20.1%.
For the molecule `CCN(CCCl)CCCCCNc1c2ccccc2nc2ccc(OC)cc12`, the growth inhibition is 84.5% (active).
The figure for `CC12CCC3C(CCC4(O)C=CCCC34C=O)C1(O)CC(O)C2c1ccc(=O)oc1` (centres undefined) is -28.1%; for `CN(C)CCNC(=O)c1cc(COC(=O)N(CCCl)CCCl)ccc1[N+](=O)[O-]` it is 38.2%.
The same measure for `COc1ccc2c3c1OC1C(C)(O)C(O)CC4C(C2)N(C)CCC341` (centres undefined): -3.55%; for `O=P(c1ccccc1)(c1ccccc1)c1ccccc1.O=P(c1ccccc1)(c1ccccc1)c1ccccc1.O=P(c1ccccc1)(c1ccccc1)c1ccccc1.O=P(c1ccccc1)(c1ccccc1)c1ccccc1.[Co+2].[O-][Cl+3]([O-])([O-])O`: 22.7%; for `CCSCCC(N)C(=O)O` (centres undefined): 0.15% and -21.3%.
On to `OCC(O)C(O)CO` (centres undefined), for which the growth inhibition was 6.7% and 6.95%.
The figure for `c1ccc(CCN2CCOCC2)nc1` is 17.3%; for `COP(=O)(OC)/C(=C/c1c[nH]c2ccccc12)C(=O)O` it is -12.7%.
The same measure for `CCC(C)C1NC(=O)C2CCCN2C(=O)C(CC2CO2)OC(=O)CCNC(=O)C(C)N(C)C(=O)C(C(C)C)N(C)C1=O` (centres undefined): 55.1%; for `[C-]#[O+].[C-]#[O+].[C-]#[O+].[Ni].c1ccc([PH+](CC[PH+](c2ccccc2)c2ccccc2)CC[PH+](c2ccccc2)c2ccccc2)cc1`: 43.9%; for `CC(=O)c1ccc([As](=O)(O)O)cc1`: -10.3%.
With `COc1cccc(C=C(C#N)C#N)c1OC`, the growth inhibition was -9.8%.
For the molecule `CCC1C2CC3C4N(C)c5ccccc5C45CC(C2C5O)N3C1O` (centres undefined), the growth inhibition is 20.9% and -6.8% and -4.75%.
The figure for `O=C1NC(=S)NC(=O)C1=Cc1cccc2cc3ccccc3cc12` is 97.7% (active); for `COC(=O)C(CC(=O)N[N+](=O)[O-])NC(=O)C(CSC(c1ccccc1)(c1ccccc1)c1ccccc1)NC(=O)OCc1ccccc1` (centres undefined) it is -3.4%; for `O=C(O)C(O)(c1ccccc1)C1CCCCC1` (centres undefined) it is 1% and 8.5%.
The same measure for `CC(C)[N+](C)(CCC(C(=O)N(C)C)(c1ccccc1)c1ccccc1)C(C)C`: 18.6%.
